Sampled rows, rich in hits. Any-hit rate of the full collection: about 12%.
JMJD2A Tudor: qHTS Assay for Inhibitors of JMJD2A-Tudor Domain; Lysine-specific demethylase 4A (Homo sapiens), O75164; AlphaScreen JMJD2A-Tudor / H3K4me3 peptide binding; Potency, µM (top dose mostly 114 µM), inactives show top-dose activity change, negative = inhibition, actives largely listed as inhibitors; 390,000 compounds, 4.4% hits; also: % is scaled to controls: 0 for no effect and ±100 for the full control effect; nearly all actives have a fitted effect of over 50% in size
BAZ2B block: qHTS Assay for Inhibitors of BAZ2B; Potency, µM (series often up to 114 µM), without a hit: top-dose activity change, negative = inhibition, usual class: inhibitors; 360,000 compounds, 4.4% hits; AlphaScreen BAZ2B-H3K14Ac peptide displacement; Bromodomain adjacent to zinc finger domain protein 2B (Homo sapiens), Q9UIF8; AID 504333, 2011; also: % is scaled to controls: 0 for no effect and ±100 for the full control effect; nearly all actives have a fitted effect of over 60% in size
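AlphaScreen displacement of biotin-H3(5-23)K14Ac peptide (50 nM final) from BAZ2B (50 nM final) in PBS pH 7.4, 0.01% Tween-20; complex preformed 30 min RT, then compounds (top 110 uM) 30 min RT, beads 20 min dark.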
Sfp PPTase inh: qHTS Assay for Inhibitors of Bacillus subtilis Sfp phosphopantetheinyl transferase (PPTase). 310,000 compounds, 3.5% hits. Biochemical Sfp PPTase activity, qHTS. 4'-phosphopantetheinyl transferase ffp (Bacillus subtilis), Q9F4F7. Potency, µM, inactives show largest response in the series, negative = inhibition, most hits filed as inhibitors. AID 1490, 2009;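 also: the enzyme is Sfp with the accession as filed and its product quenches rhodamine fluorescence; 0% = enzyme reaction without inhibitor and -100% = no enzyme wells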
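Step 1, compound plus 15 nM Sfp-PPTase, 15 min, room temperature. Step 2, add rhodamine-CoA (5 uM) and BHQ-2-YbbR (12.5 uM). Step 3, read 525/598 nm fluorescence at 0 and 30 min.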
L3MBTL1 inh: qHTS Assay for the Inhibitors of L3MBTL1; Potency, µM (doses to about 57.1 µM), without a hit: top-dose activity, negative = inhibition, most hits filed as inhibitors; AlphaScreen L3MBTL1–H3K9me1 peptide binding; AID 485360, 2010; Lethal(3)malignant brain tumor-like protein 1 (Homo sapiens), Q9Y468; 230,000 compounds, 0.66% hits; also: % is scaled to controls: 0 for no effect and ±100 for the full control effect; nearly all actives have a fitted effect of over 60% in size
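Read-out is AlphaScreen signal from streptavidin donor and nickel chelate acceptor beads (10 ug/mL final each) bridging L3MBTL1 (50 nM) and biotinylated K9-monomethylated H3(1-15) peptide (75 nM), after 30 min compound exposure at room temperature.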
G9a block: qHTS Assay for Inhibitors of Histone Lysine Methyltransferase G9a. 350,000 compounds, 8.8% hits. Potency, µM (highest dose often 102 µM), for the others: top-dose activity, negative = inhibition, hits mostly inhibitors. AID 504332, 2011. G9a H3K9 monomethylation, AlphaScreen, 2 h. Histone-lysine N-methyltransferase EHMT2 (Homo sapiens), Q96KQ7; also: % is scaled to controls: 0 for no effect and ±100 for the full control effect; nearly all actives have a fitted effect of over 75% in size
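G9a (20 nM) was preincubated 15 min with compound, then reacted 2 h at room temperature with 500 nM biotin-H3K9 peptide and 20 µM SAM. Monomethyl-H3K9 detected by AlphaScreen using anti-H3K9me1 antibody.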
HP1b binding inh: HTS for Inhibitors of HP1-beta Chromodomain Interactions with Methylated Histone Tails; Chromobox protein homolog 1 (Homo sapiens), P83916; 390,000 compounds, 0.56% hits; AlphaScreen HP1-beta / biotin-H3K9me3 peptide binding; AID 540317, 2011; Potency, µM (doses to about 114 µM), without a hit: top-dose activity change, negative = inhibition, actives largely listed as inhibitors; also: nearly all actives have a fitted effect of over 70% in size
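Compound inhibition of the preformed complex between 50 nM HP1-beta and 50 nM biotinylated H3K9me3 peptide was read by AlphaScreen. Buffer was PBS pH 7.4 with 0.01% Tween-20. Incubations ran 30 min at room temperature, with 10 ug/mL donor/acceptor beads.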
* = called active by the depositor; ? = inconclusive; nt = no result given; ! = not active in a repeat; [ ] = remark or other dose. Calls follow the shape of the dose curve; as a rule, active = well fitted curve in the direction sought with a large enough effect; inconclusive = small, poorly fitted or top-dose-only effect, or another doubt; inactive = no such curve, though single readings can be large; an effect the other way counts as inactive or inconclusive. Potency is read from the fitted curve at half-maximal effect.

SMILES	JMJD2A Tudor	BAZ2B block	Sfp PPTase inh	L3MBTL1 inh	G9a block	HP1b binding inh
Cc1ccc(N)cc1C	-12%	nt	nt	nt	nt	19%
CN1CC=C(c2c[nH]c3ccccc23)CC1	-16%	5%	10%	32µM*	7%[59 µM]	13%
COc1ccc2c3c1OC1C(O)C=CC4C(C2)[N+](C)(C)CCC341 (configuration not stated)	16µM*	22µM*	?	nt	7.9µM*	?
CCCCn1c(O)c(/C=C2\C=Nc3ccccc32)c(=O)[nH]c1=O	-22%	-5%	-8%	nt	71µM*	13%
COC1=CC2C3Cc4ccc(OC)c(O)c4[C@]2(CCN3C)CC1=O (some centres not stated)	nt	nt	-1%	nt	-39%[2.33 µM]	nt
O=C1NC(=O)N(c2ccccc2)C(=O)/C1=C/c1ccc(Sc2ccccc2)o1	56µM*	50µM*	22µM*	50%	10µM*	0%
O=c1[nH]c(=O)n(Cc2ccccc2)c(O)c1/C=N/NCCO	56µM*	50µM*	-16%	-2%	50µM*	36%
COc1ccc(CN2C(=O)NC(=O)/C(=C/c3ccc([N+](=O)[O-])s3)C2=O)cc1	22µM*	25µM*	20µM*	28µM*	8.9µM*	28µM*
Nc1ccc2cc(Br)ccc2c1	?	nt	-15%	nt	50µM*	?
Cc1cc(C)n(-c2ccc(NN=C(C#N)C#N)cc2)n1	?	32µM*	?	-16%	nt	2%
COc1ccc(CNCCc2ccccc2F)c(OC)c1C	18µM*	?	-21%	-9%	79µM*	?
CCc1ccc(N2C(=O)NC(=O)/C(=C/c3cccn3CCOc3ccc(C(C)CC)cc3)C2=O)cc1 (configuration not stated)	-17%	-36%	11%	-14%	10%[59 µM]	13%
CCC(C)C1N=C(c2ccccc2)c2cc(Cl)ccc2N(CC(=O)NCc2ccco2)C1=O (configuration not stated)	-7%	7%	1%	nt	4%	69%
COCCNCCOc1ccc(C(C)(C)c2ccccc2)cc1	32µM*	?	-23%	4%	11µM*	?
CCOC(=O)N1CCN(/[N+]([O-])=N/Oc2ccc([N+](=O)[O-])cc2[N+](=O)[O-])C(C)C1 (configuration not stated)	-9%	nt	?	nt	nt	25%
CNC(=O)Oc1ccccc1OC(C)C	-10%	nt	12%	nt	nt	52%
C=C[C@H]1CN2CC[C@H]1C[C@H]2c1[nH]c2ccccc2c1CCO	nt	nt	-1%	nt	nt	nt
CCOC(=O)CC(SP1(=S)OCC2(CCCCC2)CO1)C(=O)OCC (configuration not stated)	36%	nt	nt	nt	nt	68%
Cc1ccc2nsnc2c1-n1c(C)nc2ccccc2c1=O	-7%	-2%	2%	3%	?	23%
CNCCc1ccc(O)c(O)c1	-11%	nt	56µM*	nt	32µM*	?
O=C(/C=C/c1ccccc1)c1c(O)n(CCc2ccccc2)c(=O)[nH]c1=O	-20%	2%	8%	5%	21%[59 µM]	10%
CCCc1cc2c(n1Cc1ccco1)C(C)C1CN(C(=O)c3ccccc3)C(C)(C(=O)OC)C21 (configuration not stated)	nt	nt	32µM*	nt	nt	nt
Cc1cnc2c(C(=O)O)c(Cl)ccc2c1	nt	nt	1%	nt	nt	nt
CN1C(CC(=O)c2ccccc2)CCCC1CC(O)c1ccccc1 (configuration not stated)	-14%	0%	7%	nt	-2%[2.33 µM]	81%
O=C(Nc1cccc(F)c1)N1CC2(CCNCC2)C1	nt	nt	?	nt	-6%[12.7 µM]	nt
SMILES	JMJD2A Tudor	BAZ2B block	Sfp PPTase inh	L3MBTL1 inh	G9a block	HP1b binding inh
O=c1[nH]c(=O)n(Cc2ccco2)c(O)c1/C=N/N1CCCCC1	-21%	-34%	-23%	?	20µM*	2%
Nc1c(C(=O)Nc2cccc(Br)c2)sc2nc3c(cc12)N1CCC3CC1	?	2%	nt	nt	13µM*	81%
O=C1CC(=O)N(c2ccccc2F)C(=O)N1	-8%	-3%	?	nt	?	26%
Cc1ccc(-n2nc(C)c3c2NC(=O)CSC3c2ccc3c(c2)OCO3)cc1 (configuration not stated)	?	nt	56µM*	-5%	?	?
Clc1cccc(Cl)c1CN1CCN(c2ccccc2)CC1	3.2µM*	35µM*	-26%	nt	25µM*	?
COc1ccc(N2C(=O)NC(=O)/C(=C/c3ccc([N+](=O)[O-])s3)C2=O)cc1	56µM*	40µM*	25µM*	nt	8.9µM*	?
CN(C(=O)Cc1ccc(Cl)c(Cl)c1)[C@H](CN1CCCC1)c1ccccc1	nt	nt	-2%	nt	?	nt
COc1ccc2[nH]cc(CCNCc3cccnc3)c2c1	-9%	?	-10%	0%	nt	45%
CCN(CC)c1ccc(/C=C/[N+](=O)[O-])cc1	?	nt	?	-18%	45µM*	-27%
CCOc1ccc(CN(CCc2ccc3c(c2)OCO3)Cc2ccc(CC)cc2)cc1	22µM*	71µM*	nt	nt	?	-21%
Cc1ccc(-c2nnc(Nc3ccc(OC(F)(F)Cl)cc3)c3ccccc23)cc1S(=O)(=O)NC(C)(C)CO	-12%	-21%	nt	nt	?	27%
N#CC(C#N)=Cc1ccc(O)cc1	nt	nt	22µM*!	nt	nt	nt
COc1ccc(/C=C2/C(=O)N(Cc3ccco3)C(=O)N(C(C)C)C2=O)cc1	-31%	-35%	-18%	?	?	-2%
CCCCCCCSc1cc(OC)c(CCNC)cc1OC	45µM*	20µM*	?	-2%	22µM*	?
Nc1ccc(N=Nc2ccccc2)cc1	45µM*	22µM*	8%	-26%	45µM*	?
CC1(C)S[C@H]2[C@@H](N)C(=O)N2[C@H]1C(=O)O	nt	nt	56µM*	nt	nt	nt
CN1CCN(C(=O)Cc2nc3ccccc3[nH]2)CC1	-6%	10%	1%	2%	-35%	22%

Source: PubChem (National Center for Advancing Translational Sciences (NCATS))
